Measured values as given in PubChem BioAssay (NCATS).
Results filed as inconclusive are left out. Unmarked numbers belong to inactive results. Active and inactive are the calls of the source. The call rests on the fitted dose curve; in most records, active means well fitted inhibition curve with a large enough effect; inconclusive means small, poorly fitted or top-dose-only effect; inactive means flat fitted curve, though single readings scatter.

Test system: CRL-7250
Experiment: Cytotoxic Profiling of Annotated Libraries Using Quantitative High-Throughput Screening (AID 1296008); further: nearly all actives have a fitted effect of over 60% in size
Conditions: Five cell lines viability, CellTiter-Glo ATP luminescence, 48-72 h; max response: stronger effect = lower value
Method in brief: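 Cytotoxicity was measured as CellTiter-Glo ATP luminescence, read after 10 min at room temperature. Compound treatment of the cells lasted 48 or 72 hr at 37 degrees Celsius in a qHTS format.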
On the % scale 0 is the no-effect control and ±100 the full control effect.

| SMILES | outcome | max response |
| --- | --- | --- |
| C=CC1C(O[C@@H]2O[C@H](CO)[C@@H](O)[C@H](O)[C@H]2O)OC=C(C(=O)OC)C1CC(=O)O (some centres undefined) | inactive |  |
| CC(C)(O)c1ccc2c(c1)C(O)CC1C(C)(C(=O)O)CCCC21C (centres undefined) |  | -4.52% |
| CC(C)(O)C1CCC2(C)C3C(O)C4C(C13)C42CO (centres undefined) | inactive |  |
| O=c1ccn(C2OC(CO)C(O)C2O)c(=O)[nH]1 (centres undefined) | inactive |  |
| CCCC(N[C@@H](C)C(=O)N1[C@H](C(=O)O)C[C@@H]2CCCC[C@@H]21)C(=O)OCC (some centres undefined) | inactive |  |
| CCC[C@@H]1C[C@@H](C(=O)N[C@@H]([C@H]2O[C@H](SC)[C@H](O)[C@@H](O)[C@@H]2O)[C@@H](C)O)N(C)C1 | inactive |  |
| COc1cc([C@H]2OC[C@@H]3[C@@H](c4ccc(O[C@@H]5O[C@H](CO)[C@@H](O)[C@H](O)[C@H]5O)c(OC)c4)OC[C@]23O)ccc1O |  | -6.95% |
| O=C(OCc1cccc(O)c1O[C@@H]1O[C@H](CO)[C@@H](O)[C@H](O)[C@H]1O)C1(O)C(=O)C2C=CC1C1C=CC(=O)C(O)(C(=O)OCc3cccc(O)c3O[C@@H]3O[C@H](CO)[C@@H](O)[C@H](O)[C@H]3O)C21 (some centres undefined) |  | -8.04% |
| COC(=O)CC[C@@H](C)[C@H]1CC[C@H]2[C@@H]3CC(=O)[C@H]4C[C@H](OC(C)=O)CC[C@]4(C)[C@H]3CC[C@]12C |  | -2.01% |
| FC(F)(F)c1cc(C(F)(F)F)c2ccc3nc(-c4nnco4)cn3c2n1 | inactive |  |
| COc1c(C)c2c(c(O)c1C/C=C(\C)CC/C=C(\C)CCC(=O)O)C(=O)OC2 |  | -4.04% |
| CC[C@@H](c1ccc(F)c(F)c1)n1c(C(=O)OC)c(-c2ccno2)[nH]c1=S |  | -7.34% |
| CC(C)=CCC/C(C)=C/CC/C(C)=C/CC[C@]1(C)CCc2cc(O)cc(C)c2O1 |  | 3.81% |
| CC1=CC(=O)CC(C)(C)C1CCC(C)OC1OC(COC(=O)c2cc(O)c(O)c(O)c2)C(O)C(O)C1O (centres undefined) |  | -1.65% |
| COc1ccc(/C=C/C(=O)O[C@H]2[C@@H]3C=CO[C@@H](O[C@@H]4O[C@H](CO)[C@@H](O)[C@H](O)[C@H]4O)[C@@H]3[C@@]3(CO)O[C@@H]23)cc1O | inactive |  |
| Cc1ncc([N+](=O)[O-])n1CC(O)CN1CCOCC1 (centres undefined) | inactive |  |
| C=CC(C)(O)CC/C=C(/C)C(=O)OC1C(OC2OCC(OC3OC(CO)C(O)C(O)C3O)C(OC3OCC(O)C(OC4OC(C)C(O)C(O)C4O)C3O)C2O)COC(OC(=O)C23CCC(C)(C)CC2C2=CCC4C5(C)CCC(OC6OC(CO)C(OC7OC(CO)C(O)C(OC8OCC(O)C(O)C8O)C7O)C(O)C6O)C(C)(C)C5CCC4(C)C2(C)CC3O)C1O (centres undefined) | inactive |  |
| O=C1C[C@@H](c2ccc(O)cc2)Oc2cc(O)ccc21 |  | -9.15% |
| CC(C)CC(=O)n1cc(C(N)=O)c(=O)cc1C(O)c1ccccc1 (centres undefined) | inactive |  |
| COc1cc([C@H]2OC[C@]3(OC(C)=O)[C@@H](c4ccc(O[C@@H]5O[C@H](CO)[C@@H](O)[C@H](O)[C@H]5O)c(OC)c4)OC[C@H]23)ccc1O | inactive |  |

| SMILES | outcome | max response |
| --- | --- | --- |
| CC(C)=CCc1ccc(Oc2c(O)cc(C)cc2CO)c(C(=O)O)c1O |  | -1.26% |
| O=C(O)CCc1cccc(O[C@@H]2O[C@H](CO)[C@@H](O)[C@H](O)[C@H]2O)c1O | inactive |  |
| COC(=O)[C@@]1(O)C=CC[C@@H]2[C@@]3(C)C[C@@H](c4ccoc4)OC(=O)[C@H]3CC[C@]21C | inactive |  |
| CC(C)CC(=O)OC[C@H]1O[C@@](COC(=O)CC(C)C)(O[C@H]2O[C@H](CO)[C@@H](O)[C@H](O)[C@H]2O)[C@@H](OC(=O)CC(C)C)[C@@H]1OC(=O)CC(C)C |  | -0.942% |
| C=CC(C)(C)O[C@@H]1O[C@H](CO[C@@H]2OC[C@](O)(CO)[C@H]2O)[C@@H](O)[C@H](O)[C@H]1O |  | -2.3% |
| CCC(C)/C=C(C)/C=C/C1=CC2=C(Cl)C(=O)C(C)(OC(C)=O)C(=O)C2=CN1C1CCCCN(C(CCC(N)=O)C(=O)O)C1=O (centres undefined) | inactive |  |
| CN[C@@H]1[C@@H](O)[C@@H](O[C@@H]2[C@@H](O)[C@H](O[C@H]3O[C@H](CN)[C@@H](O)[C@H](O)[C@H]3O)[C@@H](N)C[C@H]2NC(=O)[C@@H](O)CN)OC[C@]1(C)O |  | -2.08% |
| O=C(O)C[C@@H](NC(=O)c1cc(-c2ccc(-c3ccncc3)cc2)cs1)c1ccccc1 |  | 1.97% |
| CC(CCC1(O)OC2CC3C4CCC5CC(O[C@@H]6O[C@H](CO)[C@@H](O)[C@H](O)[C@H]6O[C@@H]6OC[C@@H](O)[C@H](O)[C@H]6O)C(O)CC5(C)C4CCC3(C)C2C1C)CO[C@@H]1O[C@H](CO)[C@@H](O)[C@H](O)[C@H]1O (some centres undefined) |  | -0.157% |
| O=C(O[C@H]1[C@@H]2C[C@@H]3OC[C@@](O)([C@H]2[C@H](O[C@@H]2O[C@H](CO)[C@@H](O)[C@H](O)[C@H]2O)O3)[C@@H]1O)c1ccccc1 | inactive |  |
| C[C@H]1C[C@H]2[C@@H]3CCC4=CC(=O)C=C[C@]4(C)[C@@]3(F)[C@@H](O)C[C@]2(C)[C@@]1(O)C(=O)COP(=O)(O)O |  | 2.73% |
| CCOC(=O)c1ccc(N(C)c2csc(-c3ccccc3)n2)cc1 |  | 4.84% |
| C[C@@H]1C[C@H](O[C@@H]2O[C@H](CO[C@@H]3OC[C@](O)(CO)[C@H]3O)[C@@H](O)[C@H](O)[C@H]2O)CC(C)(C)[C@H]1/C=C/[C@@H](C)O |  | -2.76% |
| Oc1ccc([C@H]2COc3cc(O)ccc3C2)cc1 | inactive |  |
| CC(C)(C)c1cc(CN2CCN(CC(O)c3ccc(Cl)cc3)CC2)cc(C(C)(C)C)c1O (centres undefined) |  | -1.02% |
| COc1cc(C2c3cc(O)c(OC)cc3CC(CO)C2CO)ccc1O (centres undefined) | inactive |  |
| O=C1Nc2ccc(O)cc2O[C@H]1O[C@@H]1O[C@H](CO)[C@@H](O)[C@H](O)[C@H]1O |  | -3.66% |
| Clc1ccc2c(c1)C1=NCCN1c1c(-c3noc(C4CC4)n3)ncn1-2 | inactive |  |
| C=C[C@H]1[C@H](O[C@@H]2O[C@H](CO)[C@@H](O)[C@H](O)[C@H]2O)OC=C(C(=O)OC)[C@H]1C[C@@H]1N[C@H](C(=O)O)Cc2c1[nH]c1ccccc21 |  | 2.01% |
